From PubChem BioAssay AID1209 (Sanford-Burnham Center for Chemical Genomics, 2008)
Out of some 190,000 compounds screened, about 810 (0.43%) were called active. No stated cut-off is given here; in the data, active means inhibition above about 50%; inactive means the rest. Only a selection was taken, and actives are over-represented in it overall.

target: Mannose-6-phosphate isomerase (Homo sapiens) (UniProt P34949); assay: inhibitors of human PMI, primary screen, biochemical, fluorescence intensity, coupled assay (AID 1209); conditions: purified PMI enzyme, at 20 µM, active compounds read high;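 further: plate controls were DMSO vehicle for no effect and wells lacking substrate for full effect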
Sequence (P34949 whole entry, looked up): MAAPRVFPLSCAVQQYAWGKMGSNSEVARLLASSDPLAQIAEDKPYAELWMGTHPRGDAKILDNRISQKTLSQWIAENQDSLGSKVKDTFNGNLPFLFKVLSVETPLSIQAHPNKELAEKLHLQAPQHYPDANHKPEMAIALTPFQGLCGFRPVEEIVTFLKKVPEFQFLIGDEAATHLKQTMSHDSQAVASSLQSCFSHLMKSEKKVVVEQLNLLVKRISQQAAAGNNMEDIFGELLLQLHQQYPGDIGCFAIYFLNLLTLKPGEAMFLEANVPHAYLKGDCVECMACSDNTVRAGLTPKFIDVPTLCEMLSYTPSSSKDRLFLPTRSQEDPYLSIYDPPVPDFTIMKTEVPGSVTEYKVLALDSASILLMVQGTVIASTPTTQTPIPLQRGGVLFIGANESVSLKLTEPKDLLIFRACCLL

SMILES | inhibition
O=c1[nH]c(-c2ccccn2)nc2ccccc12 | 19.5% (inactive)
CCN(C(=O)c1cc2cccc(OC)c2oc1=O)C1CCCCC1 | -7.8% (inactive)
CCOC(=O)c1c(-c2ccc(C)cc2)cn2ccccc12 | -10.2% (inactive)
CN(C)/N=C/c1c(O)ccc2ccccc12 | 31.9% (inactive)
CNc1nc2[nH]c(=O)c3c(c2s1)OC(N)=C(C#N)C3c1ccccc1 (configuration not stated) | 43.5% (inactive)
CCOc1ccc(NC(=S)Nc2cc(-c3ccccc3)[nH]n2)cc1 | 35.1% (inactive)
O=C(Cc1ccc(Nc2nc(=S)[nH]c3ccccc23)cc1)NC1CCCCC1 | -5.3% (inactive)
Oc1ccc(C=Nc2cccc3ncccc23)c(O)c1 | 46.8% (inactive)
Cc1cccc(NC(=O)c2ccccc2OCC(=O)N2CCOCC2)c1C | 11.4% (inactive)
Cc1nc2c(C(=O)NCCc3ccccc3)c[nH]n2c(=O)c1Cl | 60.3% (active)
Cc1ccc(C(=O)CC(=O)c2cc(Cl)ccc2O)cc1 | -10.2% (inactive)
Cc1cc2cc(C)c3nnc(SCC(=O)N4CCCc5ccccc54)n3c2cc1C | 12.3% (inactive)
COc1cc(C(=O)O/N=C2\C=CC(=O)C=C2C)cc(OC)c1OC | 46.4% (inactive)
COC(=O)CCC(=O)Nc1cc(S(=O)(=O)Nc2ccc(Cl)cc2)ccc1N1CCOCC1 | 21.8% (inactive)
Oc1ccc(/C=N\Nc2cc(N3CCOCC3)nc(N3CCOCC3)n2)c(O)c1 | 32.2% (inactive)
FC(F)(F)c1cccc(NC(=S)N2CCN(c3ccccn3)CC2)c1 | -17% (inactive)
O=C(Nc1nccs1)NC1CCCCC1 | -3% (inactive)
Oc1ccc(CN2CCCCC2)c2cccnc12 | 43.3% (inactive)
O=C(O)c1ccc(-c2nc(-c3ccccc3)cs2)cc1 | -11.3% (inactive)
CS(=O)(=O)N1CCN(C2CCN(Cc3ccccc3)CC2)CC1 | -0.6% (inactive)
Oc1ccc(CNc2ccc(F)cc2)c2cccnc12 | 36.2% (inactive)
Oc1ccc2ccccc2c1/C=N/c1nc2c(s1)CCCC2 | 45.8% (inactive)
N#Cc1c(NC(=O)CSc2n[nH]c(Cc3ccccc3)n2)oc(-c2ccccc2)c1-c1ccccc1 | -1.5% (inactive)
COCC(C)N1C(=O)Cc2c1nc(N)c1c(N)nc(N3CCN(c4ccccc4F)CC3)c(C#N)c21 (configuration not stated) | 66.7% (active)
CCOC(=O)C1CCCN(C(=O)c2ccc(Cl)c(S(=O)(=O)N3CCCCCC3)c2)C1 (configuration not stated) | -22.1% (inactive)

SMILES | inhibition
Cc1cccc(NC(=O)CC2S/C(=N/c3nccs3)N(C)C2=O)c1 (configuration not stated) | -1.9% (inactive)
CC[C@H](C)[C@@H](NC(=O)O[C@@H]1C(=O)c2cc(OC)ccc2O[C@H]1c1ccc(OC)c(Br)c1)C(=O)OC | 11% (inactive)
Cc1c(Cc2ccc3c(c2)OCO3)sc(NC(=O)c2ccc3ccccc3c2)c1C(N)=O | 43.1% (inactive)
CCOC(=O)C1CCCN(Cc2cc(=O)oc3cc(C)ccc23)C1 (configuration not stated) | -10.2% (inactive)
CCCC(=O)N1c2ccccc2C(=C2SC(C(=O)OC)=C(C(=O)OC)S2)C(=S)C1(C)C | 62.1% (active)
C/C(CC1CC(C)OC1=O)=N\NC(N)=S (configuration not stated) | 17.6% (inactive)
O=C(CCNc1cccc(F)c1)c1cccc([N+](=O)[O-])c1 | 37.8% (inactive)
CCOC(=O)C(C)n1cnc2c(nnn2-c2ccc(OC)cc2)c1=O (configuration not stated) | -2.7% (inactive)
Cc1cc(NC(=O)CSc2nnc(NC(=O)C3CC(=O)N(c4ccccc4)C3)s2)no1 (configuration not stated) | -9.8% (inactive)
COc1cc(/C=N/Nc2ccc([N+](=O)[O-])cc2S(=O)(=O)N2CCOCC2)cc(OC)c1OC | -6.8% (inactive)
N#CC1=C2SCN(Cc3ccco3)CN2C(=O)CC1c1ccccc1F (configuration not stated) | 43.7% (inactive)
COc1cc(/C=N/N=C(/N)c2nonc2N)cc(Br)c1OCc1cccc(C)c1 | 16.3% (inactive)
NC(=O)c1c(NC(=O)CCCn2cnc([N+](=O)[O-])n2)sc2c1CCCC2 | 55.6% (active)
O=C1NC(=S)S/C1=C/c1ccc(N2CCOCC2)o1 | -25.3% (inactive)
COCCCN=C(c1ccco1)n1c(=S)nc(-c2ccco2)n(CCCOC)c1=S | 52.4% (active)
Cc1ccc(C(=O)c2c[nH]cc2-c2ccccc2)cc1 | -1% (inactive)
O=C(CCCN1C(=O)/C(=C/c2ccccc2)SC1=S)Nc1cccc(O)c1 | 13% (inactive)
COc1ccc(C)cc1NC(=O)CSc1nnc(-c2ccco2)n1N | 10.6% (inactive)
On1nnc2ccc3ccccc3c21 | -9.6% (inactive)
Cc1cc(N/N=C/c2ccccc2)nc(NCc2ccccc2)n1 | 21.5% (inactive)
C/C(=N\NC(=O)C(c1ccccc1)c1ccccc1)c1ccccn1 | -5% (inactive)
NC(N)=Nc1nc(C2COc3ccccc3O2)cs1 (configuration not stated) | -4% (inactive)
CCOc1cccc(OCCOCCOc2ccccc2C(C)=O)c1 | 4.1% (inactive)
NS(=O)(=O)c1ccc(NC(=S)NNC(=O)c2cccs2)cc1 | 63.3% (active)
COc1ccc(S(=O)(=O)N2CCC(C(=O)NCc3ccccn3)CC2)cc1Cl | 16.7% (inactive)

SMILES | inhibition
CCOC(=O)CSc1nc2sccc2c(=O)[nH]1 | 2.3% (inactive)
Cc1cccnc1Nc1nc(-c2ccc(O)c(O)c2)cs1 | 52.3% (active)
COc1ccc(-c2oc3c(CC=C(C)C)c(O[C@@H]4O[C@H](CO)[C@@H](O)[C@H](O)[C@H]4O)cc(O)c3c(=O)c2O[C@@H]2O[C@@H](C)[C@H](O)[C@@H](O)[C@H]2O)cc1 | 5.6% (inactive)
Cc1ccccc1NC(=O)c1sc(NC(=O)COc2ccccc2)c(C#N)c1C | 5.1% (inactive)
N#Cc1c(NCCN)nc(NCc2ccccc2)c2c1CCN(Cc1ccccc1)C2 | 17.8% (inactive)
CC(=O)Nc1ccccc1C(=O)C(=O)Nc1ccc(C)c(F)c1 | 19.9% (inactive)
CSc1cccc(NC(=O)/C=C/c2ccccc2)c1 | 10.8% (inactive)
CCCCCCn1c(SCC(=O)OC)nc2c1c(=O)[nH]c(=O)n2C | 54% (active)
S=C(Nc1ccccc1)Nn1cnnc1 | 48.4% (inactive)
COC(=O)c1[nH]c2ccccc2c1NC(=O)CCN1CCN(C2CCCCC2)CC1 | 3.6% (inactive)
CCOC(=O)c1sc(NS(=O)(=O)c2ccc(C)cc2)nc1C | 5.9% (inactive)
CC(C)(C(=O)O)n1cncn1 | -17.9% (inactive)
O=C(CSc1ccccc1)Nc1nnc(COc2ccc(Cl)cc2)s1 | 71.7% (active)
Cc1ccc(NC(=S)N(CCCN2CCC(C)CC2)Cc2ccco2)cc1C | -3.2% (inactive)
COc1cc(CNC(C)(C)CO)cc(Br)c1OCc1ccc(Cl)cc1 | 5.6% (inactive)
O=C1CCC/C1=C/Nc1ccc2c(c1)OCO2 | 26.9% (inactive)
Cc1cccnc1Nc1nc(-c2ccc(O)cc2)cs1 | -10.5% (inactive)
CCOC(=O)CC(=O)Nc1ccc(Br)cc1C(=O)O | 7.4% (inactive)
Cc1c(C)n(C(=O)CN2CCC(C(N)=O)CC2)c2ccccc12 | 7.2% (inactive)
COc1ccc(-n2c(=S)[nH]c3sc4c(c3c2=O)CCc2ccccc2-4)cc1 | 57.8% (active)
Cc1ccc(CNC(=O)CCNC(=O)c2ccco2)cc1 | -8.4% (inactive)
NC(=O)c1nn(CC(=O)Nc2ccc3c(c2)OCO3)cc1[N+](=O)[O-] | 0% (inactive)
COc1ccc2c(c1)C(=O)N(c1ccccc1C)C(=O)C2(C)C | -9.2% (inactive)
CCn1c(SCC(=O)N/N=C/c2ccc(C)o2)nnc1-c1ccc(C)cc1 | 0.6% (inactive)
CCOC(=O)C1C(c2ccc(O)c(O)c2)NC(=S)NC1(O)C(F)(F)F (configuration not stated) | 61.7% (active)

SMILES | inhibition
Fc1ccc(NC(=S)Nc2cccc3cnccc23)cc1 | 10.9% (inactive)
O=C(NNC(=O)C1C2CCC(C2)C1C(=O)O)c1cccc(Cl)c1 (configuration not stated) | -7.9% (inactive)
CCCCN(C(=O)c1ccc(S(=O)(=O)N(C)C)cc1)c1nc2ccccc2s1 | 11.7% (inactive)
CCN(CC)c1ccc(/C=C2\NC(=O)NC2=O)cc1 | 9.7% (inactive)
Cc1ccc(C(=O)c2c(NC(=O)c3ccccc3C)sc(C)c2C)cc1 | 12.9% (inactive)
CC(C)(C)c1ccc(C(=O)CSc2n[nH]c(=O)[nH]c2=O)cc1 | -4.4% (inactive)
COc1cc(/C=C2\NC(=S)N(C)C2=O)ccc1O | -2.1% (inactive)
Cc1ccc(NC(=S)Nc2cccc3cnccc23)cc1 | 80.1% (active)
Cc1nn(Cc2cccc(C(=O)NC3CCCCC3)c2)c(C)c1Cl | 7.3% (inactive)
CCCCN(C(=O)Cn1nnc2ccccc21)C(C(=O)NCc1ccco1)c1ccncc1 (configuration not stated) | -0.5% (inactive)
COc1ccccc1NS(=O)(=O)c1cc(NC(C)=O)ccc1N1CCCCC1 | 52.7% (active)
Cc1ccc(-c2n[nH]c(=S)n2/N=C/c2ccncc2)cc1 | -12% (inactive)
CCOc1ccccc1NC(=O)CCS(=O)(=O)c1cccc2nonc12 | 0.7% (inactive)
COC(=O)c1ccc(C)c(NC(=O)CCc2ccc(OC)cc2)c1 | 11.9% (inactive)
Cc1ccc(C(=O)NC(=S)Nn2cnnc2)cc1 | 12.4% (inactive)
CC(=O)C1=C(c2ccccc2)NC(=O)NC1c1ccc(O)c(O)c1 (configuration not stated) | 61.3% (active)
Oc1ccc(C(=S)N2CCN(c3cccc(Cl)c3)CC2)cc1 | 59.2% (active)
O=C1COc2ccc(C(=O)/C=C/c3ccccc3)cc2N1 | 7.8% (inactive)
Cc1ccc(S(=O)(=O)N2CCCC(C(=O)NCc3cccnc3)C2)cc1Cl (configuration not stated) | 12.2% (inactive)
Cc1cc(OC(C)C(N)=O)nc(-c2ccccc2)n1 (configuration not stated) | -14.2% (inactive)
Cc1c(N=c2scc(-c3ccccc3)n2C)c(=O)n(-c2ccccc2)n1C | -16.2% (inactive)
NCCc1ccc(O)c(O)c1 | 64.5% (active)
